The nature of experiment [1]: APR_HepG2_NuclearSize_72hr: Apredica 72-hour HepG2 Assay for Nuclear Size (AID 2282925). To be noted: high-content imaging, actives raise or lower the signal. The gist of the method: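 Nuclear size was read by high-content imaging of Hoechst 33342 stain after formaldehyde fixation. Compounds ran 72 h on HepG2 at 0.39 to 200 uM, with final DMSO 0.5% v/v. Curves fitted both directions relative to DMSO control.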

For experiment [2], the target named is CCAAT/enhancer-binding protein beta (Homo sapiens) (UniProt P17676). The experiment can be described thus: ATG_C_EBP_CIS: Attagene CIS-FACTORIAL HepG2 Assay for human CCAAT/Enhancer Binding Protein (C/EBP) beta (AID 2282927). To be noted: HepG2 Attagene cis-factorial transcription factor reporter; actives raise or lower the signal. In outline:
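Endogenous transcription factor activity in human liver HepG2 cells is inferred from induction of a CEBPB-linked reporter mRNA. Exposure lasts 24 h; activity is fitted in both directions relative to DMSO.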

Experiment [3] in a line: ATG_CMV_CIS: Attagene CIS-FACTORIAL HepG2 Assay for human CMV (Internal Marker) (AID 2282928).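 Note: endpoint acts as a background internal control marker rather than a target.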 To be noted: HepG2 CMV promoter reporter, transcription factor profiling; actives raise or lower the signal. The gist of the method: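 Readout: fluorescent reporter cDNA fragments separated by capillary electrophoresis after RT-PCR and HpaI cut. Cells: HepG2 carrying transfected cis-promoter reporter constructs, dosed 24 h. Endpoint serves as background internal-marker control, fit bidirectionally versus DMSO.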

A short description of experiment [4]: ATG_DR4_LXR_CIS: Attagene CIS-FACTORIAL HepG2 Assay for human Liver X Receptor (LXR), DR4 submotif (AID 2282929). To be noted: HepG2 Attagene DR4 cis-reporter, mRNA transcription; actives raise or lower the signal. In outline:
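After transient transfection with multiplexed cis-promoter reporter units, HepG2 cells received test chemicals for 24 h. Reporter mRNA induction, detected by fluorescence after RT-PCR and capillary electrophoresis, was scored relative to DMSO.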

The target in experiment [5] is Aryl hydrocarbon receptor (Homo sapiens) (UniProt P35869). The experiment can be described thus: ATG_Ahr_CIS: Attagene CIS-FACTORIAL HepG2 Assay for human Aryl Hydrocarbon Receptor (Ahr) (AID 2282930). To be noted: HepG2 AhR cis-factorial reporter transcription; actives raise or lower the signal. In outline: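 Transient MRTU transfection of HepG2 → 24 h compound exposure → total RNA, oligo(dT) RT → PCR, 6-FAM extension, HpaI cut → CE fluorescence. DMSO = baseline; bidirectional curve fit.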

A short description of experiment [6]: ATG_AP_1_CIS: Attagene CIS-FACTORIAL HepG2 Assay for human Activator Protein 1 (AP-1) (AID 2282931). To be noted: HepG2 Attagene cis-factorial AP-1 reporter mRNA; actives raise or lower the signal. In outline: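 After 24 h incubation with test chemical, RNA from transfected HepG2 cells was reverse-transcribed, amplified, fluorescently labelled and digested before capillary electrophoresis. Reporters were driven by cis-regulatory promoters; activity fitted bidirectionally versus DMSO.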

Experiment [7] can be described thus: ATG_AP_2_CIS: Attagene CIS-FACTORIAL HepG2 Assay for human Activator Protein 2 (AP-2) (AID 2282932). To be noted: HepG2 AP-2 cis-reporter, Attagene transcription factor profiling; actives raise or lower the signal. In outline:
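Endogenous transcription factor activity is reported through transfected multiplex reporter constructs in HepG2, after 24 h of compound exposure. Transcripts were quantified by RT-PCR and capillary electrophoresis of fluorescent fragments. Bidirectional fit against DMSO.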

Experiment [8] addresses Retinoic acid receptor alpha (Homo sapiens) (UniProt P10276). The experiment can be described thus: ATG_DR5_RAR_CIS: Attagene CIS-FACTORIAL HepG2 Assay for human Retinoic Acid Receptor Alpha (RARE), DR5 submotif (AID 2282934).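 For AC50: reporter responds to endogenous RAR alpha beta and gamma in HepG2 not RARA alone.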 To be noted: HepG2 Attagene cis-factorial RARE DR5 reporter, mRNA; actives raise or lower the signal. The gist of the method:
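Transient MRTU transfection of HepG2; 24 h compound treatment; TriZol RNA, oligo(dT) RT, PCR, FAM labelling, capillary electrophoresis. Bidirectional fit vs DMSO. Endogenous TF activity at DR5 RARE.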

Experiment [9] is described as follows: ATG_CRE_CIS: Attagene CIS-FACTORIAL HepG2 Assay for human cAMP Responsive Element (CRE) binding protein 3 (AID 2282926). To be noted: HepG2 CRE cis-reporter, Attagene multiplexed mRNA; actives raise or lower the signal. In outline: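 Induced reporter mRNA from a CRE cis element, measured in HepG2 among many multiplexed units at 24 h. Detection used RT-PCR plus capillary electrophoresis of fluorescent fragments; DMSO served as negative control.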

Experiment [10] in a line: ATG_BRE_CIS: Attagene CIS-FACTORIAL HepG2 Assay for human Bone Morphogenetic Protein (BMP) Response Element (BRE) (AID 2282933). To be noted: HepG2 BMP response element reporter, Attagene transcription factor profiling; actives raise or lower the signal. In outline:
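Endogenous transcription factor activity read in transiently transfected HepG2 cells after 24 h chemical exposure. Bidirectional curve fitting against DMSO; readout is reporter transcript level by RT-PCR with capillary electrophoresis of labelled products.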

Several values for one entry are separate records, joined by “and”; a condition that tells them apart may be missing. Identical values can stand only once. Some compounds were tested as several samples or in several runs, with calls that do not always agree. Activity calls are given as the source filed them. Rule for the calls: active = hit-call score of the fitted dose curve at least 0.9, where 1 is the maximum; inactive = score below 0.9.

Chain of Retinoic acid receptor alpha (Homo sapiens) (P10276 whole entry, looked up): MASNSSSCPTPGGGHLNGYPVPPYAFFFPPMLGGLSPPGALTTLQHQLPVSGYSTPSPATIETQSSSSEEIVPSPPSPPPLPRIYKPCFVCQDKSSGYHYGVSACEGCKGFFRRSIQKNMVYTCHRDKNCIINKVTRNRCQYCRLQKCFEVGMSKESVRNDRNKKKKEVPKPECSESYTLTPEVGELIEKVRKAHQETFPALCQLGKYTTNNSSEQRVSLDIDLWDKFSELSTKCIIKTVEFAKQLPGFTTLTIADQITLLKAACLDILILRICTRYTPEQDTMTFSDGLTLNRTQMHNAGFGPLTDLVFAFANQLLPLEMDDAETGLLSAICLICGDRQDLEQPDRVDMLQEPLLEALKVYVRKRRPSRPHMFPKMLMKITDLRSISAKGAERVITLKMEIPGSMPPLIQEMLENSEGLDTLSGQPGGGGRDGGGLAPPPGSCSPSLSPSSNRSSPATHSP
Chain of Aryl hydrocarbon receptor (Homo sapiens) (P35869 whole entry, looked up): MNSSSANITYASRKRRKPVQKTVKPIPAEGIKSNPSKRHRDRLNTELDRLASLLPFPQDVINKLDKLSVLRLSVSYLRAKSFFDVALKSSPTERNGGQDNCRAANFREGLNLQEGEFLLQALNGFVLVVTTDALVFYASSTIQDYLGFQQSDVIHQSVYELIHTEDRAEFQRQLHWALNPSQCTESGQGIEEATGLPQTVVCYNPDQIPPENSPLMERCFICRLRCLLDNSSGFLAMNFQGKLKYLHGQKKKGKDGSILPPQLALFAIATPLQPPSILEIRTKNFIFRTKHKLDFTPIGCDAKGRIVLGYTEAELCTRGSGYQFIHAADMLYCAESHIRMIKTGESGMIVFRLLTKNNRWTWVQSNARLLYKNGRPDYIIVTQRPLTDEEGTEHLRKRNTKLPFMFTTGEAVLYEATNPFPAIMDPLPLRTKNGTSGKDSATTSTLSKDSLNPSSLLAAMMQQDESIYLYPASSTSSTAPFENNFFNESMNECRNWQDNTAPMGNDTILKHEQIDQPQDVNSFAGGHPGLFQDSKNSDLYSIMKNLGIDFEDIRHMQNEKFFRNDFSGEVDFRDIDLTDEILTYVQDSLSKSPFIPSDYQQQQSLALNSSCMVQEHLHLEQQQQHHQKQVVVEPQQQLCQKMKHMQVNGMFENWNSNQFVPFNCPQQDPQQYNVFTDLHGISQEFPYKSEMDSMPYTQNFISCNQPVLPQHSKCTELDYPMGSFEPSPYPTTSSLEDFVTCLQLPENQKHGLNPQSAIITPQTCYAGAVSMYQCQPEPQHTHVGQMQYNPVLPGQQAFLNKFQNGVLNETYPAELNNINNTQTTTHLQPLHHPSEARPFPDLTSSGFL
Chain of CCAAT/enhancer-binding protein beta (Homo sapiens) (P17676 whole entry, looked up): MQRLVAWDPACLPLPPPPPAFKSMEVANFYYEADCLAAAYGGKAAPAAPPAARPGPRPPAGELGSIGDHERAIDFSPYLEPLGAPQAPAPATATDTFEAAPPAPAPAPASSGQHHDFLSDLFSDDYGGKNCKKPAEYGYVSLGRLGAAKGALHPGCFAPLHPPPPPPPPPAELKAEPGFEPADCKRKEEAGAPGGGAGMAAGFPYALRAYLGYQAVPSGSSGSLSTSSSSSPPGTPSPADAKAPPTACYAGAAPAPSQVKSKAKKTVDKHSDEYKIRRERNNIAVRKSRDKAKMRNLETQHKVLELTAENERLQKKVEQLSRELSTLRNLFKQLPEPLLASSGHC

As a reminder, the AC50 is the concentration at which the activity in the assay is half-maximal. Take `O=C(/C=C/c1ccc(O)cc1)CC(=O)/C=C/c1ccc(O)cc1`: the AC50 is 49.4 µM (active) in [1]; 77.7 µM (active) in [3]; 18.9 µM (active) in experiment [4]; 62 µM (active) in experiment [6]; 100 µM (active) in experiment [7]. Further, the result in experiment [2], in experiment [5] and in experiment [8] was inactive.

For `OC1CCCCC1`, the call in [9], in experiment [2], in experiment [3], in experiment [4], in [5] and in experiment [6] was inactive. Moreover, the molecule was classed as inactive in experiment [7], in experiment [10] and in experiment [8].

With `CC(=O)CC(C)(C)O`, the result in experiment [2], in [3], in [4], in experiment [6], in experiment [7] and in experiment [8] was inactive.

In the case of `COc1cc(CCC(=O)CC(=O)CCc2ccc(O)c(OC)c2)ccc1O`, the outcome in experiment [2], in experiment [3], in experiment [4], in experiment [5], in [6] and in [7] was inactive. The result in [10] and in experiment [8] was inactive.

`CCCOc1sc(C(=O)N2CCC(c3cc(CN)ccc3F)CC2)c(C)c1Br`: the outcome in [2], in [3], in experiment [4], in experiment [5], in experiment [7] and in [8] was inactive. The AC50 in [6] was 3.7 µM (active).

With `CC[C@H](c1ccc(O)cc1)[C@@H](CC)c1ccc(O)cc1`, the result in experiment [2], in experiment [4], in experiment [5], in experiment [7] and in [10] was inactive. For the same molecule, the half-maximal activity concentration (AC50) in experiment [3] is 12.5 µM (active) and 11.1 µM (active) and 7.79 µM (active); in [4] it was 11.1 µM (active) and 11 µM (active); in experiment [6] it was 11.1 µM (active) and 7.83 µM (active) and 9.21 µM (active).

As to `O=[N+]([O-])c1ccc(O)cc1`, the result in [2], in experiment [3], in [4], in experiment [5], in experiment [6] and in experiment [7] was inactive. For the same molecule, the molecule was called inactive in [8].

As to `NCC(F)(F)C(F)(F)C(F)(F)C(F)(F)C(F)(F)C(F)(F)C(F)(F)F`, the call in experiment [9], in [2], in [3], in experiment [4], in experiment [5] and in [6] was inactive. Besides, the outcome in [7] and in experiment [8] was inactive.

Turning to `Oc1cc2ccccc2c2ccccc12`, the outcome in experiment [2], in experiment [3], in experiment [4], in experiment [5], in experiment [6] and in experiment [7] was inactive. Further, in experiment [8], the outcome was inactive.

`CC(C)(C)c1cccc(C(C)(C)C)c1O`: the outcome in experiment [2], in experiment [4], in experiment [5], in experiment [7] and in experiment [10] was inactive. For the same molecule, the AC50 in experiment [3] was 100 µM (active); in experiment [6] it was 128 µM (active); in experiment [8], 100 µM (active).

`Cc1cc(CCN2CCN(c3nsc4ccccc34)CC2)cc2c1NC(=O)CC2(C)C`: the result in [9], in experiment [3], in experiment [5] and in [7] was inactive. Further, the AC50 in experiment [2] is 7.43 µM (active); in experiment [4], 2.82 µM (active); in experiment [6], 3.21 µM (active); in [8], 3.74 µM (active).

Take `CC(C)(C)c1cc(C(C)(C)C)c(O)c(C(C)(C)C)c1`: the outcome in experiment [2], in experiment [3], in [4], in experiment [5], in [7] and in experiment [10] was inactive. In addition, the half-maximal activity concentration (AC50) is 74.9 µM (active) in experiment [3]; 76.4 µM (active) and 27 µM (active) in [6].

Consider `N#C[C@@H]1CC(F)(F)CN1C(=O)CNC1CC2CCC(C1)N2c1ncccn1` (stereo partly specified), for which the outcome in experiment [2], in experiment [3], in [4], in experiment [5], in [6] and in experiment [7] was inactive. Moreover, the result in experiment [10] and in experiment [8] was inactive.

Take `CCCOC(=O)c1ccc(O)cc1`: the outcome in experiment [2], in experiment [3], in [4], in [5], in [6] and in experiment [7] was inactive. The molecule was called inactive in experiment [8]. In addition, the AC50 in [3] was 121 µM (active); in experiment [4], 26.1 µM (active); in [6], 48.2 µM (active); in experiment [8], 25.2 µM (active).

On to `OC1CCC(C2CCCCC2)CC1` (stereo unspecified), for which the result in experiment [9], in experiment [2], in experiment [5], in [6], in experiment [7] and in experiment [10] was inactive. Moreover, the result in [8] was inactive. Also, the AC50 in experiment [4] was 158 µM (active) [middle of 4 runs]; in [5], 1.32 µM (active) and 47 µM (active); in experiment [6], 162 µM (active) and 149 µM (active); in [7], 56.9 µM (active).

Regarding `CCCCCCCCOC(=O)CCCCCCCCC(=O)OCCCCCCCC`, the molecule was classed as inactive in experiment [9], in experiment [2], in [3], in [4], in experiment [5] and in experiment [6]. Moreover, the molecule was called inactive in experiment [7] and in experiment [8].

For `Cc1cc(C)c(O)c(C)c1`, the molecule was classed as inactive in [9], in [2], in [4], in experiment [5], in experiment [6] and in [7]. The molecule was called inactive in [10]. The AC50 in [3] and in experiment [8] was 100 µM (active) throughout.

For `CCCCCCCCC(=O)O`, the outcome in [9], in experiment [2], in [3], in experiment [4], in experiment [5] and in [6] was inactive. For the same molecule, the result in experiment [7], in experiment [10] and in experiment [8] was inactive.

Take `CC(C)(C)CC(C)(C)c1ccc(O)c(-n2nc3ccccc3n2)c1`: the molecule was classed as inactive in [9], in experiment [2], in [4], in experiment [5], in experiment [7] and in [8]. Moreover, the results for the AC50 in [3] and in experiment [6] were 61.4 µM (active) and 58.3 µM (active), respectively.

The record behind these values is PubChem BioAssay (EPA / NIEHS).
